An excerpt weighted towards active compounds, which were near 6.1% of everything screened.
D3 ag: qHTS of D3 Dopamine Receptor Agonist: qHTS; D(3) dopamine receptor (Homo sapiens), P35462; D3R DiscoveRx beta-arrestin cells, luminescence, 90 min; max activation, %; hit rate 0.58% among 410,000; AID 652048, 2013; in the data active means max activation above about 30%
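Cells at 1500/well, incubated overnight, then treated with pinned compounds (dopamine as control) for 90 min at 37 degrees C. DiscoveRx reagent added for 30 - 60 minutes at room temperature; luminescence read.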
D1 antagonist: Antagonist of Human D 1 Dopamine Receptor: qHTS; D(1A) dopamine receptor (Homo sapiens), P21728; HEK293 TREx D1 cells, calcium flux, dopamine EC80; active compounds read low; activity change, negative = inhibition, % at 10 µM; hit rate 3.2% among 360,000; in the data active means activity change below about -30%
Target sequence (P21728 whole entry, looked up): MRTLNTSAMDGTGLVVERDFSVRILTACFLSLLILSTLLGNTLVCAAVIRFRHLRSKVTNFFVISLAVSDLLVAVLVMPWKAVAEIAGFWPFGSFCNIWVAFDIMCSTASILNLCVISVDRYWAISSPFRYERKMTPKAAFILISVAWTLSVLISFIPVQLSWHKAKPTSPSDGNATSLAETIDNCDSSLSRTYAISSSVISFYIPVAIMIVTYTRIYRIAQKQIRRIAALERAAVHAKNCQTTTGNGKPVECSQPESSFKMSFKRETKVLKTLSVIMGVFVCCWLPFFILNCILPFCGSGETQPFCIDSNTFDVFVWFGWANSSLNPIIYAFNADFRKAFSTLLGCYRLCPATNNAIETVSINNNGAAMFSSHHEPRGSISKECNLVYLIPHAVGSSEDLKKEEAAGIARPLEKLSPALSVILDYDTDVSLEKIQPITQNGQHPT
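Kinetic fluorescence of a calcium dye serves as the read-out. D1-expressing Hek293 Trex cells, induced overnight at 30 C, are exposed to compound for 180 s before an EC80 dopamine addition, then read 180 s further.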
D1 ag: Allosteric Agonists of the Human D1 Dopamine Receptor: qHTS | activation, % at 2 µM | D(1A) dopamine receptor (Homo sapiens), P21728 | hit rate 1% among 360,000 | HEK293 T-REx D1 cells, calcium flux, agonist mode; in the data active means activation above about 30%
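Tetracycline-induced HEK293 TREx D1 cells, force-coupled to calcium signalling, were dye-loaded with a no-wash calcium kit. Compound was pin-added after a 10 s baseline. Fluorescence was read kinetically at 1 cycle/s for 180 s, with calcium rises flagged as agonism.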
D1 PAM: Potentiators of Human D1 Dopamine Receptor: qHTS; HEK293 TREx D1 cells, calcium flux, dopamine EC20 potentiation; potentiation, % at 10 µM; D(1A) dopamine receptor (Homo sapiens), P21728; hit rate 0.036% among 360,000; in the data active means potentiation above about 30%
DRD3 antagonist: qHTS of D3 Dopamine Receptor Antagonist: qHTS. max response, negative = inhibition, %. hit rate 2.5% among 360,000. D3R cells, DiscoveRx beta-arrestin luminescence, antagonist mode; active compounds read low; in the data active means max response below about -50%; inconclusive means no clear call, values can overlap the other calls
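Cells plated overnight at 1500 cells/well, then exposed to library compounds with dopamine controls for 90 minutes at 37 degrees C. DiscoveRx reagent added for 30–60 minutes at room temperature; luminescence read, quantitative HTS format.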
ERG Ets-DNA blk: qHTS for Small Molecule Inhibitors of the ERG Ets/DNA interaction. Transcriptional regulator ERG (Homo sapiens), P11308. fluorescence polarization, His-ERG Ets domain / labelled DNA. Potency, µM (doses to about 76.9 µM), usual class: inhibitors. hit rate 0.028% among 370,000. AID 624246, 2012; active means well fitted inhibition curve with a large enough effect in the polarisation, with a control signal flat; inconclusive means small, poorly fitted or top-dose-only effect, or effect the other way, or a change in a side signal; inactive means no such curve, though single readings can be large or run the other way; the % refers to the polarisation;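 further: polarization taken with two DNA probes labelled with fluorescein and Texas red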
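His-tagged ERG Ets domain (1 uM in the protein solution; 300mM KCl, 50mM Tris-HCl, 1mM EDTA, 1mM DTT, pH 7.5) received compound, then a probe mix of 5 nM fluorescein-DNA and 100nM Texas-615-DNA. Fluorescence polarization was read for both dyes.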
Each line names hits and unclear results; the compound was inactive in the other large screens.

CC(=O)c1ccc(N2CCN(C(=O)CCCn3c(=O)[nH]c4ccc(Br)cc4c3=O)CC2)cc1	none
CC(=O)NC(=S)Nc1ccc(NC(=S)NC(=O)/C=C/c2ccco2)cc1	none
COc1ccc(N2CCN(C(=O)c3ccccc3Br)CC2)c([N+](=O)[O-])c1	D1 antagonist -49, D1 ag 38
Cc1ccc(NC(=S)NCc2ccccc2)c(C)c1	none
CCN(CC)C(=O)C1=C(C)NC(=O)NC1c1ccccc1F (stereo unspecified)	none (no result: D3 ag, DRD3 antagonist, ERG Ets-DNA blk)
Cc1nnsc1-c1onc(C)c1C(=O)Nc1cc(Cl)cc(Cl)c1	D1 antagonist -34.5
c1ccc(N2CCN(CC3CCCCC3)CC2)cc1	DRD3 antagonist -75
Nc1ncnc2c1ncn2[C@@H]1O[C@H](CNC(=O)[C@@H]2CCN2)[C@@H](O)[C@H]1O	none (no result: D1 antagonist, D1 ag, D1 PAM)
Cc1cnc(NS(=O)(=O)c2ccccc2)c(C)n1	none
C=CCN(c1ccccc1Cl)S(=O)(=O)c1cccc(C(=O)NCCc2ccc(OC)cc2)c1	D1 antagonist -32
O=S(=O)(NCC(c1ccco1)N1CCN(c2ccc(F)cc2)CC1)c1ccc(F)cc1 (stereo unspecified)	D1 antagonist -34
CCOC(=O)c1sc(NC(=O)c2cc(-c3ccccc3C)nc3ccccc23)c(C#N)c1C	D3 ag 33.2
Cc1ccc(OCCC(=O)Nc2ccc3c(c2)OCO3)cc1	none
CCN1CCN(c2ccc(S(=O)(=O)N3CCCCC3)cc2NC(=O)COc2ccccc2)CC1	DRD3 antagonist inconclusive
COc1ccc(C2C(C(=O)Nc3cccnc3)=C(C)Nc3nc(-c4ccc(OC)c(OC)c4)nn32)cc1 (stereo unspecified)	none (no result: DRD3 antagonist)
O=c1ccc2cc(S(=O)(=O)N3CCN(c4ccccc4)CC3)ccc2[nH]1	none
Cc1cc(Cl)ccc1OCC(=O)OC(C)C(=O)NC(N)=O (stereo unspecified)	D3 ag 46
COc1ccc(N2CCN(C(=O)Nc3cn(CC(C)C)c(=O)c4ccccc34)CC2)cc1	none (no result: DRD3 antagonist)
CCN(CC)CCNCC1C(=O)O[C@@H]2C[C@@]3(C)CCC[C@H](C)C3=C[C@H]12 (stereo partly specified)	none
CCCCNc1c(-c2ccc(-c3ccc(OC)cc3)c(OC)c2)nc2ccccn12	D3 ag 102.4 (no result: D1 antagonist, D1 ag, D1 PAM)
O=c1[nH]c(C2CCCN(S(=O)(=O)c3ccccc3)C2)nc2c1nnn2Cc1ccc(OC(F)(F)F)cc1 (stereo unspecified)	none
CSc1nn(Cc2ccccc2C)c(NC(C)=O)c1S(=O)(=O)c1ccc(C)cc1	D1 antagonist -33.0 (no result: DRD3 antagonist)
Cc1ccc(-n2c(C)cc(C=C(C#N)C#N)c2C)cc1	D1 antagonist -46
O=[N+]([O-])c1ccc2nc(SCc3cn4ccccc4n3)[nH]c2c1	none (no result: ERG Ets-DNA blk)
COc1cccc(C(=O)Nc2ccc3ccccc3c2)c1	none
CCOc1cc(/C=N/NC(=O)C(=O)NCc2cccnc2)ccc1O	D1 antagonist -35
CS(=O)(=O)c1ccc(S(=O)CC(=O)OCc2ccccc2)c([N+](=O)[O-])c1 (stereo unspecified)	DRD3 antagonist -90.2
CN1CCc2c(sc(NC(=O)Cc3ccc(F)cc3)c2C(N)=O)C1	DRD3 antagonist -51
O=C1N/C(=N\N=C\c2cccs2)SC1Cc1ccc(Cl)c(Cl)c1 (stereo unspecified)	D1 antagonist -43
CCOC(=O)c1c(C)[nH]c(C)c1S(=O)(=O)NCC(=O)Nc1cccc(C(F)(F)F)c1	D1 antagonist -40 (no result: DRD3 antagonist)
Cc1cc2oc(=O)cc(CN3CCOCC3)c2cc1O	none
COc1cccc(NC(=O)N2CCC(C(N)=O)(N3CCCCC3)CC2)c1	none
CN(C)c1ccc(NS(=O)(=O)c2ccc(-c3csnn3)cc2)cc1	D1 ag 30.3, DRD3 antagonist inconclusive
O=C(N/N=C/c1cc(Br)cs1)C(O)c1ccccc1 (stereo unspecified)	none
CCn1c(=O)n(CC)c2cc(N3CCCC3)c(NC(=O)c3ccc(F)cc3)cc21	none
CCOc1ccc(C(=O)NCc2ccncc2)cc1OCC	DRD3 antagonist inconclusive
Cc1nc2ccc(S(=O)(=O)NC(C(=O)Nc3nc4ccc(Cl)cc4s3)C(C)C)cc2s1 (stereo unspecified)	D1 antagonist -41 (no result: D1 PAM)
CCCCCCSc1cc(-c2nc3cnccn3c2NCCCC)ccc1OC	D3 ag 103.5 (no result: D1 antagonist, D1 ag, D1 PAM)
CCC(/C=N/NC(=O)c1ccccc1F)CC	D1 antagonist -37
CCCOc1ccc(C(=O)NCCO)cc1	none (no result: D1 antagonist)
O=C(N/N=C/c1c(O)n(-c2ccc(Cl)cn2)c(=O)c2ccccc12)C1CC1	none
O=C(Cn1c(=O)n(-c2ccc(Cl)cc2)c(=O)c2c3c(sc21)CCC3)c1ccccc1	none (no result: DRD3 antagonist)
CN(Cc1ccccc1)C(=O)Cn1nnc(-c2ccccc2)c1COc1ccc2ccccc2c1	none (no result: D1 antagonist, D1 ag, D1 PAM, ERG Ets-DNA blk)
CN(CC(=O)Nc1cccc(F)c1)C(=O)/C=C/c1cc(Br)ccc1OC(F)F	DRD3 antagonist -54
CCn1nc(C)cc1C(=O)NC1CC(C)(C)Cc2c1cnn2-c1cccc(F)c1 (stereo unspecified)	D1 antagonist -64
CN1C/C(=C/c2ccccc2[N+](=O)[O-])C(=O)/C(=C\c2ccccc2[N+](=O)[O-])C1	DRD3 antagonist -90 (no result: D1 antagonist, D1 ag, D1 PAM)
O=C(COc1ccc(F)cc1)Nc1ccc(-n2cnnn2)cc1	D1 antagonist -36
CCOc1ccc(N/C=C/C(=O)c2ccc(OC)cc2)c([N+](=O)[O-])c1	none (no result: ERG Ets-DNA blk)
C=CCNC(=O)c1onc(CSc2ccccn2)c1C(=O)NCC=C	D1 antagonist -60
c1ccc(-c2csc(NNC3=NCCCCC3)n2)cc1	none
CN(C)S(=O)(=O)c1cccc(NC(=S)Nc2cccc3cnccc23)c1	DRD3 antagonist -59
Cn1c(=O)[nH]c(=O)c2c1nc(SCCN1CCCCC1)n2Cc1ccccc1	none
CCCN1CCN(CCCNC(=O)CN2C(=O)C(CC)Oc3ccccc32)CC1 (stereo unspecified)	none
CCc1ccccc1NC(=S)N(Cc1cccc(C)c1)c1cccnc1	none
CCCNc1ccc(S(=O)(=O)N(C(C)C)C(C)C)cn1	DRD3 antagonist -75
Cn1cc(CN2CCC(C(=O)NC(c3ccc(F)cc3)c3ccc4ccccc4n3)CC2)c2ccccc21 (stereo unspecified)	DRD3 antagonist -58 (no result: D1 antagonist, D1 ag, D1 PAM, ERG Ets-DNA blk)
CC12CCC(C[N+](C)(CCC[N+](C)(C)C)C1)C2(C)C (stereo unspecified)	none (no result: D1 antagonist, D1 ag, D1 PAM, DRD3 antagonist, ERG Ets-DNA blk)

Assay outcomes from PubChem.
